# Measurements published in the supplement of paper PMC4166925.
# ± gives the standard deviation of the averaged measurements. In all, about 33,000 sequences were measured (“E-score (dimensionless, -0.5 to 0.5)”: median about -0.046, highest 2% from about 0.36 on). The full list was thinned out, with the highest values kept by preference.
# Test system: T1, SpTbr T-box DNA-binding domain (GST fusion)
# T1 sequence: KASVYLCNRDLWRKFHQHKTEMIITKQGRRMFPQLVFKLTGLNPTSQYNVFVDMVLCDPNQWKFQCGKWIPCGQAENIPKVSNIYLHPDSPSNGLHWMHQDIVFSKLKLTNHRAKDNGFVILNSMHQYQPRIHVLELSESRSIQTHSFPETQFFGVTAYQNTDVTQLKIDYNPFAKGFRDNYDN
# Test: PBM E-score of 8-mer (E-score (dimensionless, -0.5 to 0.5)); Tbr is Tbrain of the sea star Patiria miniata (Pm) or the sea urchin Strongylocentrotus purpuratus (Sp); higher = stronger binding preference
# Conditions: the construct has about 5 more residues each side
# Procedure, shortened: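 Primer extension turned Universal Agilent oligonucleotide arrays double-stranded. They were incubated with 200 nM protein in PBS (pH 7.5); the protein was a GST-fused Tbr T-box DNA-binding domain expressed in BL21 E. coli at 20 °C and purified on glutathione. Every ungapped 8-mer was scored from the scanned, quantified probe intensities, and the Universal PBM Analysis Suite gave each an enrichment E-score averaged over duplicate arrays.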
row,Sequence,PBM E-score of 8-mer
1,GTGTCAAA,0.444 ± 0.0081
2,ATTCCCAA,-0.227 ± 0.012
3,ACCCCCTG,0.0826 ± 0.062
4,TCACGCCA,0.403 ± 0.0053
5,ACACCCCC,0.363 ± 0.015
6,GCTTGTGA,0.202 ± 0.074
7,ATCGAGGC,-0.0694 ± 0.048
8,GTCGCGAC,0.362 ± 0.019
9,ACAGTGTA,0.0565 ± 0.017
10,ACGAGCTA,-0.118 ± 0.015
11,GGTAGACA,-0.025 ± 0.028
12,ACTAGGTC,-0.14 ± 0.024
13,TCGCAAAA,0.132 ± 0.0091
14,CTACTTGA,0.0916 ± 0.062
15,ACGCCTCG,0.373 ± 0.019
16,ATGTGTGA,0.4838 ± 0.001
17,CTGTCACC,0.396 ± 0.0078
18,CTACCGTC,-0.191 ± 0.04
19,GACCTACA,-0.0944 ± 0.046
20,CAAGGTTC,0.047 ± 0.016
21,CCACCTAG,0.183 ± 0.046
22,CCACCTTC,0.2634 ± 0.0018
23,AAGTGAAA,0.209 ± 0.069
24,AACACTAG,0.222 ± 0.049
25,GGGGTGAC,0.293 ± 0.043

row,Sequence,PBM E-score of 8-mer
1,CCAGCGCG,0.0431 ± 0.073
2,AGTGTTGA,0.351 ± 0.006
3,CTCCCTTC,-0.214 ± 0.037
4,ACTTGCTG,-0.0473 ± 0.073
5,CGTGATAA,0.27 ± 0.036
6,GGCGCGCA,0.153 ± 0.047
7,ACAAGTGG,0.355 ± 0.012
8,CCGTTCAG,-0.113 ± 0.032
9,ACTGGAGA,-0.123 ± 0.052
10,GCGAGAGA,0.203 ± 0.061
11,CAACCCTG,0.014 ± 0.024
12,ATCGTCAC,0.381 ± 0.011
13,AGCAAAAT,-0.0958 ± 0.067
14,CCCACTTC,0.171 ± 0.018
15,ACCCGAGA,0.0223 ± 0.0071
16,CCTGCTAA,0.269 ± 0.031
17,AAGTGAGG,0.2725 ± 0.0021
18,AAACCTAG,0.0536 ± 0.035
19,AAGGAGAT,-0.0983 ± 0.019
20,AGCACCCT,0.202 ± 0.025
21,AGCTAACA,0.233 ± 0.022
22,AAGGTGTA,0.394 ± 0.023
23,CCACACTC,0.374 ± 0.015
24,CGTGCGAC,0.238 ± 0.029
25,AGTCCTTG,-0.0449 ± 0.074

row,Sequence,PBM E-score of 8-mer
1,TGCATTAA,0.022 ± 0.05
2,AGCCACAC,0.311 ± 0.049
3,AATCCCAC,0.151 ± 0.013
4,GGTCTACA,-0.0571 ± 0.025
5,CGTTTTCC,-0.282 ± 0.054
6,ACGTTCAG,-0.122 ± 0.029
7,GCTTTGCA,0.0233 ± 0.069
8,TACGCCTA,0.0945 ± 0.018
9,GGTGTGGA,0.456 ± 0.014
10,CCCACCAA,-0.0327 ± 0.016
11,GAGTGTCC,0.0603 ± 0.01
12,ATTTCACC,0.0204 ± 0.024
13,CACCTAGC,0.40555 ± 0.00015
14,ACGGTGAG,0.0305 ± 0.02
15,GTGCGAAC,0.4783 ± 0.00073
16,ATTTCGCA,0.335 ± 0.025
17,ACCTCACA,0.41113 ± 4.2e-05
18,CGGCGCGA,0.3178 ± 0.00058
19,AACTATAT,-0.0107 ± 0.13
20,CGTGTGAG,0.4011 ± 0.0033
21,AGCAACAC,0.376 ± 0.026
22,AAGGCGTG,0.392 ± 0.037
23,CAAGTGTC,0.351 ± 0.012
24,AACAGCTA,0.232 ± 0.018
25,GCTCCTAC,0.0646 ± 0.0047

row,Sequence,PBM E-score of 8-mer
1,AAGGTGGA,-0.0733 ± 0.085
2,AGACCTTC,-0.26 ± 0.016
3,CGCGAAAC,0.344 ± 0.0048
4,TGTTTCAA,-0.0693 ± 0.047
5,CAACCCAG,-0.2068 ± 0.00038
6,GGTTCGGA,-0.2634 ± 0.0013
7,GGTGAACA,-0.0711 ± 0.04
8,ATAGGAGC,-0.181 ± 0.022
9,AAAGTGAA,-0.017 ± 0.029
10,CGAGATCG,0.175 ± 0.058
11,GACAACAC,0.385 ± 0.0048
12,CAACACCC,0.433 ± 0.012
13,GTCTCAGA,-0.0914 ± 0.014
14,CATAAGTC,-0.18 ± 0.0024
15,CCTAGCAC,0.257 ± 0.016
16,AGCATTAT,0.00754 ± 0.061
17,AAGCGGTG,-0.1161 ± 0.00078
18,CGTTAAAA,0.0585 ± 0.1
19,CGTGAGCA,0.105 ± 0.039
20,CTGACACC,0.4611 ± 0.0014
21,AGGTGGTC,-0.117 ± 0.11
22,GGTCGCAC,0.365 ± 0.046
23,CACCTGAC,0.374 ± 0.0049
24,ATTCACAC,0.4807 ± 0.0029
25,GCCTGCAC,-0.0663 ± 0.051

row,Sequence,PBM E-score of 8-mer
1,CGTGCGGA,0.147 ± 0.028
2,CAGTGCAG,-0.179 ± 0.024
3,AAAAGGTC,-0.00656 ± 0.018
4,AGAGAGCT,-0.0758 ± 0.017
5,CTTTTTCC,-0.132 ± 0.081
6,AGGTGTCG,0.486 ± 0.008
7,GCATCCCA,-0.16 ± 0.063
8,AAGTGCCC,-0.146 ± 0.044
9,CCAAAGGA,-0.262 ± 0.032
10,CGGTGGAA,-0.0405 ± 0.033
11,AGGCCTAT,-0.196 ± 0.034
12,GCTGCGAC,0.137 ± 0.059
13,GGCACCGA,-0.122 ± 0.1
14,AAAAGGTT,-0.0952 ± 0.076
15,CGCCCAGA,0.0494 ± 0.0041
16,CAGACCTG,-0.0842 ± 0.0016
17,CTGACAAC,0.259 ± 0.018
18,CACGCAGA,0.0713 ± 0.028
19,AGGTGCCG,0.421 ± 0.0055
20,AACACTCC,0.283 ± 0.039
21,ACGCGCGG,0.229 ± 0.028
22,CGCGTGAA,0.4208 ± 0.0018
23,AAAAGGTG,0.41 ± 0.0094
24,CAGACCCA,-0.0355 ± 0.018
25,GACACCTC,0.479 ± 0.009

row,Sequence,PBM E-score of 8-mer
1,ACACATCT,0.31 ± 0.029
2,GGAGCAAC,0.0231 ± 0.049
3,ATTAACAA,0.14 ± 0.023
4,CCCACACA,0.199 ± 0.038
5,AATACTGG,-0.329 ± 0.041
6,CAGTGTGC,0.106 ± 0.0063
7,ATTGTGAG,0.25 ± 0.035
8,CTCGTCAA,0.201 ± 0.0083
9,AGGTTTAA,-0.0723 ± 0.017
10,GAACTCGA,0.194 ± 0.051
11,AGGTGACA,0.469 ± 0.015
12,ATGTGTAA,0.342 ± 0.0099
13,CGGTAGCA,0.276 ± 0.031
14,CCATGCGC,-0.0395 ± 0.1
15,CAGGACTA,-0.191 ± 0.029
16,CGTCTACA,0.0944 ± 0.046
17,AAGTGCTC,0.118 ± 0.051
18,GGGTGGCA,0.288 ± 0.014
19,ATCACACA,0.425 ± 0.017
20,AGTTGCGA,0.3999 ± 0.00081
21,ATCTCAAC,0.00654 ± 0.026
22,ACTGTGAG,0.269 ± 0.031
23,AACCACTT,-0.0435 ± 0.018
24,GACCACCC,-0.0294 ± 0.0021
25,ATGCGACA,0.285 ± 0.0073

row,Sequence,PBM E-score of 8-mer
1,ACTCTTAT,-0.0294 ± 0.038
2,GATGTCAC,0.296 ± 0.023
3,ATTATAGG,-0.255 ± 0.027
4,AATGTGCG,0.3287 ± 0.0028
5,GGCGGCCA,-0.156 ± 0.03
6,CGCACCAG,0.242 ± 0.0071
7,AAACGTGT,0.368 ± 0.018
8,ACTCTTTA,0.0329 ± 0.022
9,GAACACCA,0.104 ± 0.014
10,ACACCCTC,0.402 ± 0.016
11,ACGGTTAT,0.0286 ± 0.041
12,CTGTGACC,0.142 ± 0.026
13,CAGCGCAG,-0.14 ± 0.069
14,ACCGTCAT,0.0989 ± 0.0085
15,CCCACACC,0.438 ± 0.033
16,TGTCAACA,0.4051 ± 0.0019
17,ATTAAGAC,-0.0771 ± 0.015
18,ACGTGTCC,0.0769 ± 0.048
19,GGGGTAAC,-0.0298 ± 0.022
20,AACCTCGC,0.152 ± 0.055
21,ACCAGTAG,-0.2 ± 0.063
22,GTGTGTGA,0.4221 ± 0.003
